For 89 molecules, inhibition results are on record in PubChem BioAssay AID624125 (The Scripps Research Institute Molecular Screening Center, 2012).

About 2,600 (0.72%) of roughly 360,000 compounds were called active. For the sample, actives were picked, then their nearest neighbours and some compounds at random. Values without a mark were called inactive.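 Rule for the calls: active = inhibition above its plate's cutoff, the mean inhibition of sample wells plus 3 SD (cut at about 27% in these data); inactive = the rest.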

Chain of Muscarinic acetylcholine receptor M4 (Homo sapiens) (P08173 whole entry, looked up): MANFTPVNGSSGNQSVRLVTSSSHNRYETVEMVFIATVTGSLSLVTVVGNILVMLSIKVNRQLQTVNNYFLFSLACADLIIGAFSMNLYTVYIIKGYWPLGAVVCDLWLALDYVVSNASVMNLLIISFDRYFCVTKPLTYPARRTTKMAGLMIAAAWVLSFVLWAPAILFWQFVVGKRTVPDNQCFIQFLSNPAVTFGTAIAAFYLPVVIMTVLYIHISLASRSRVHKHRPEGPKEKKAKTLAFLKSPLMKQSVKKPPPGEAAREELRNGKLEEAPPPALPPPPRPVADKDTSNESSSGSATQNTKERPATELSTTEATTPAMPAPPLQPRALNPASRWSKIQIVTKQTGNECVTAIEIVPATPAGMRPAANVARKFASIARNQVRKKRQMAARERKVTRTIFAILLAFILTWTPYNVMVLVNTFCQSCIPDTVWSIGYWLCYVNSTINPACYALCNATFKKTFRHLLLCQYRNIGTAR

The assay has as its target Muscarinic acetylcholine receptor M4 (Homo sapiens) (UniProt P08173). In words: CHRM4 blockers of acetylcholine calcium response – CHO cells, Fluo-8 calcium fluorescence, primary screen (AID 624125).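 Note: 0% = acetylcholine EC80 with DMSO and 100% = DMSO without agonist.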 The settings on record: CHO-hM4 cells, ACh EC80, Fluo-8 calcium fluorescence; at 3 µM; stronger effect = higher value.
Take `Cc1cc([N+](=O)[O-])c(=O)[nH]c1C`: the inhibition was 3.71%.
In the case of `CS(=O)(=O)N1CCN(CC(=O)NC2CCCC2)CC1`, the inhibition was 1.25%.
`c1ccc2c(c1)CSc1sccc1C2=C1CCNCC1`: the inhibition is 97.6% (active).
Regarding `O=C1C(Cl)=C(Oc2ccccc2)C(=O)c2ccccc21`, the inhibition is 43.5% (active).
Then `OCCC1CN(Cc2cccc(OC3CCCC3)c2)CCN1Cc1ccsc1` (centres undefined), with 2.69%.
Regarding `Cc1ccc(C(=O)NCC(c2cccs2)N(C)C)cc1S(=O)(=O)N1CCOCC1` (centres undefined), the inhibition was 8.72%.
Under `O=C(C1CCCO1)N1CCN(C(=S)Nc2cccc(Cl)c2)CC1` (centres undefined) stands 0.97%; under `CCC(=O)Nc1cc(C(F)(F)F)ccc1N1CCCC1`, 3.82%.
Regarding `C=CCSc1nc(N)cc(=O)[nH]1`, the inhibition was 4.39%.
For `CC1(C)Cc2cccc(OCC(=O)N3CCN(c4ccc([N+](=O)[O-])cc4)CC3)c2O1`, the inhibition was -2.84%.
On to `Clc1cccc(Cl)c1Cn1nnc(-c2cccs2)n1`, for which the inhibition was -3.16%.
As for `O=C1Nc2c(Br)cc(Br)cc2C1(O)N1CCOCC1` (centres undefined), the inhibition is -12%.
In the case of `CCC1SC(CC)C(=O)N(CC(=O)NC2CCCCC2)C1=O` (centres undefined), the inhibition is 4.12%.
On to `COc1ccc(C(c2nnnn2Cc2cccs2)N2CCN(c3ccccc3)CC2)cc1OC` (centres undefined), for which the inhibition was -1.13%.
For `Cn1c(CC(=O)Nc2ccc(F)cc2)nnc1SCC(=O)NC1CCCCC1`, the inhibition was -3.82%.
Take `Cc1cccc(C)c1NC(=O)c1ccc(CN2CCc3ccccc3C2)cc1`: the inhibition is 12.8%.
Under `c1ccc2c(c1)OCC(CNc1ncnc3nc[nH]c13)O2` (centres undefined) stands 65.3% (active).
Take `Cc1ccc(C(=O)OCC(=O)NC(=O)Cc2ccccc2)c(O)c1`: the inhibition is 3.16%.
For `C=CCNC(=S)/N=c1/ccccn1Cc1ccccc1`, the inhibition was 11.8%.
As to `Cc1ccc(CNC(=O)Cn2cnc(S(=O)(=O)N3CCCCC3)c2)o1`, the inhibition was -2.52%.
For `Cc1cc(OCCN2CCCC2)ccc1C(C)C`, the inhibition was -0.72%.
Then `COc1cccc(CNCCc2c[nH]c3ccccc23)c1OCc1ccccc1F`, with 27.2% (active); and `C=CCC(NC(=O)Cc1ccccc1)C(=O)NCCC` (centres undefined), with 0.03%; and `CN(CC(=O)Nc1ccc(S(=O)(=O)N2CCCC2)cc1)Cc1ccc(Cl)c(Cl)c1`, with 4.23%.
For `O=C(COc1ccc(F)cc1Br)NCC1COc2ccccc2O1` (centres undefined), the inhibition is 3.31%.
As for `COC(CNC(=O)c1ccc2c(c1)ncn2-c1cc(C)cc(C)c1)OC`, the inhibition is -0.94%.
Consider `COc1ccc(C(=O)NC2CCCc3c2cnn3-c2cccc(C)c2C)c(OC)n1` (centres undefined), for which the inhibition is 30.6% (active).
Take `CCCCC(=O)NNC(=S)NC(=O)C(c1ccccc1)c1ccccc1`: the inhibition is 59.9% (active).
Then `CC(C)(C)NC(=O)COc1ccc(CNc2ccc3[nH]c(=O)[nH]c3c2)cc1`, with -1.92%.
Regarding `CCOc1cc(CNCc2ccccn2)ccc1OCC(=O)NC(C)(C)C`, the inhibition is 1%.
For the molecule `Cc1ccc(OCCNC(=O)CCNS(=O)(=O)c2ccc(Br)cc2)cc1`, the inhibition is -11.5%.
For `COc1cccc(CC(=NO)c2cccc(OC)c2)c1`, the inhibition is -5.79%.
Then `CCCNC(=O)C[C@@H]1CC[C@@H]2[C@H](COC[C@H](O)CN2C(=O)c2cc(Cl)cc(Cl)c2)O1`, with 2.23%; and `CN(CC1CCCN(CCc2cccc(C(F)(F)F)c2)C1)C(=O)c1ccc2nc[nH]c2c1` (centres undefined), with 41% (active).
Then `C=C(C)c1cccc(C(C)(C)NC(=O)NC2CCCC2)c1`, with 4.8%.
In the case of `C=C(C)CNC(=S)Nc1ccc(S(=O)(=O)Nc2cnc3ccccc3n2)cc1`, the inhibition was 2.87%.
Under `COc1ccccc1NC(=O)COC(=O)Cc1ccc(S(=O)(=O)N2CCCCC2)s1` stands -3.41%; under `Cn1c(Cc2cccc3ccccc23)nnc1SCC(=O)N1CCN(c2cccc(Cl)c2)CC1`, -1.27%.
Consider `C=C(C)c1cccc(C(C)(C)NC(=O)NCCN(CC)CC)c1`, for which the inhibition is 61.6% (active).
Consider `COc1ccccc1OCc1nnc(SCC(N)=O)n1-c1ccccc1`, for which the inhibition was -4.24%.
In the case of `Cc1c(C(=O)Nc2ccccc2)sc2nc3n(c(=O)c12)CCCCC3`, the inhibition is -0.96%.
As to `CN(Cc1cc2cc(F)ccc2[nH]1)Cc1nc(-c2cnccn2)no1`, the inhibition was -8.36%.
For `COc1cc2c3c(c1)/C(=C1/SC(=S)NC1=O)C(=O)N3C(C)(C)C=C2C`, the inhibition was 9.66%.
For the molecule `CCC(=O)Nc1ccc2nc(C)n(Cc3ccccc3Cl)c(=O)c2c1`, the inhibition was 6.19%.
As to `COc1ccccc1C(=O)NCCn1cc(SCC(=O)NCc2ccco2)c2ccccc21`, the inhibition is 6.25%.
On to `Cc1c([N+](=O)[O-])c(N)nn1C`, for which the inhibition was -10.8%.
As for `O=C1NC(=O)C(c2ccc(Cl)cc2)N1` (centres undefined), the inhibition is -2.3%.
For `Cc1cccc(CSc2nc3c(c(=O)n2C)SCC3)c1`, the inhibition is 30.4% (active).
Under `CCNC(=O)C1(C)CCN(Cc2ccc(C(=O)OCC)o2)C1` (centres undefined) stands 3.23%; under `Cc1ccc(NC(=O)C(C)OC(=O)Cc2c[nH]c3ccccc23)cc1S(=O)(=O)N1CCOCC1` (centres undefined), -17.2%; under `CN1C(=O)CC(N2CCN(c3ccccn3)CC2)C1=O` (centres undefined), 2.5%.
For `COc1cccc(CC(=O)N2CCCC(CCC(=O)N3CCN(c4ccccn4)CC3)C2)c1` (centres undefined), the inhibition is -6.8%.
In the case of `CCC1OC(c2ccc([N+](=O)[O-])cc2)=Nc2ccccc21` (centres undefined), the inhibition is 31.2% (active).
Take `CCN(CCCCOC(=O)c1ccc(OC)c(OC)c1)C(C)Cc1ccc(OC)cc1` (centres undefined): the inhibition was 61.6% (active).
`COc1ccc(NC(=O)CCn2ccnc2)c(OC)c1`: the inhibition was 4.14%.
Consider `CCc1nc2c(OCc3ccc(Cl)cc3Cl)cccn2c1N(C)C(=O)C(C)C`, for which the inhibition is -17.6%.
Then `COc1ccc(NC(=O)N(C)C[C@@H]2OCc3cn(nn3)CCCC(=O)N([C@H](C)CO)C[C@H]2C)c(OC)c1`, with 8.28%; and `CC(NCCO)C(=O)C12CC3CC(CC(C3)C1)C2` (centres undefined), with 2.3%.
`CCC(=O)OCc1c(C(F)(F)F)nn(C)c1Oc1cccc(C(F)(F)F)c1`: the inhibition was 9.7%.
On to `Cc1ccc(S(=O)(=O)N2CCC(C(=O)N[C@@H](C)C(=O)NCc3ccccc3)CC2)cc1`, for which the inhibition is -7.25%.
Then `Cc1nc2c(OCc3cccc(Cl)c3)cccn2c1N(C)CC1CC1`, with 8.19%.
For the molecule `COC(=O)c1ccccc1NC(=O)C1CC(=O)N(c2ccc(OC)cc2)C1` (centres undefined), the inhibition was -8.44%.
With `Cc1cc(=O)[nH]c(N/N=C/c2ccc3c(c2)OCCO3)n1`, the inhibition was 29.5% (active).
For the molecule `CC(C)(O)C#Cc1ncc(C(F)(F)F)cc1Cl`, the inhibition is 3.84%.
Then `CCCC(=O)N1CCC1(C)C(=O)Nc1ccc(-n2cncn2)cc1` (centres undefined), with -7.42%; and `CC(C)=CCCC1(C)C=Cc2c(ccc3c2[nH]c2cc(O)c(C)cc23)O1` (centres undefined), with -7.94%; and `COc1ccc(CC(=O)Nc2c3c(nn2-c2cccc(Cl)c2)CS(=O)C3)cc1` (centres undefined), with 3.64%.
Then `CCOC(=O)[C@H]1[C@H]2COc3cc(OC)ccc3[C@@H]2N2C(=O)CN(Cc3ccc(Cl)cc3)C(=O)[C@@]12C`, with 2.23%.
For the molecule `CSc1ccccc1NC(=O)c1ccc2c(c1)CCN2S(C)(=O)=O`, the inhibition was -5.17%.
As for `Cc1cc([N+](=O)[O-])c(NC2CCCCC2)c([N+](=O)[O-])c1`, the inhibition is 7.51%.
Consider `O=C(CSCc1c(F)cccc1Cl)NCC1CCCO1` (centres undefined), for which the inhibition is -3.01%.
`Nc1nnc(SCC(=O)Nc2ccc3nc(SCC(=O)Nc4ccccc4)sc3c2)s1`: the inhibition is 40.5% (active).
On to `CN(C)c1ccc(/C=C2\NC(=S)N(Cc3ccccc3)C2=O)cc1`, for which the inhibition was 44.5% (active).
For `CC1(C(=O)NS(=O)(=O)c2ccccc2Cl)CCN1C(=O)c1cccc(F)c1` (centres undefined), the inhibition was 3.33%.
With `CCCOc1ccc(F)cc1-c1cc(C(=O)Nc2ccc(F)c(Cl)c2)[nH]n1`, the inhibition is 28% (active).
Regarding `CN(CCO)C(=O)c1nc[nH]c1C(=O)N(C)Cc1ccccc1`, the inhibition was -23.3%.
Consider `CCN(CC)CCOC(=O)c1ccc(NC(=O)CNC(=O)c2ccccc2)cc1`, for which the inhibition is -1.05%.
Regarding `CCCN(CCc1ccccc1)C1CCc2c(O)cccc2C1` (centres undefined), the inhibition was 50.8% (active).
Regarding `COc1ccccc1CNC(=O)c1ccc(Cl)c(S(=O)(=O)N2CCCC2)c1`, the inhibition is -5.41%.
Then `COc1cc(CN2CCCC(C(=O)c3ccc(SC)cc3)C2)cc(Cl)c1O` (centres undefined), with -23.2%; and `O=C1c2ccccc2C(=O)N1CCC(O)C[N+](=O)[O-]` (centres undefined), with -2.27%; and `O=C(CN1C(=O)/C(=C\c2ccc(C(F)(F)F)cc2)Sc2ccccc21)NCc1ccco1`, with 14.8%.
For `CC(C)CNC(=S)NC(=O)c1ccc(Cl)cc1`, the inhibition was -0.83%.
`CC(C)[C@@H]1COC(c2cccc(C3=N[C@H](C(C)C)CO3)c2)=N1`: the inhibition is 7.38%.
For `O=C(OCc1nnc(-c2ccccc2)o1)c1ccc2c(c1)C(=O)N(CCc1ccccc1)C2=O`, the inhibition is -2.43%.
For `CC(Sc1nncn1C)C(=O)Nc1cc(C(F)(F)F)ccc1N1CCOCC1` (centres undefined), the inhibition was -5.32%.
Consider `C=CCn1cc(Cl)cc(C(=O)Nc2ccccc2)c1=O`, for which the inhibition was 1.16%.
Take `COc1ccc(-c2cn(-c3ccc(C)cc3)c(=O)n2CC(=O)Nc2ccc(OC)c(OC)c2)cc1`: the inhibition is 4.43%.
Take `CCNS(=O)(=O)c1ccc(NC(=O)c2cncc(Br)c2)cc1`: the inhibition was -2.17%.

A word on the inhibition: it is the drop in the measured response relative to a control, in per cent.
